From PubChem BioAssay AID686978 (National Center for Advancing Translational Sciences (NCATS), 2013)
Among all 420,000 compounds or so, about 64,000 (15%) were called active. Roughly 27% stayed inconclusive and do not appear here. The call rests on the fitted dose curve; in most records, active means well fitted inhibition curve with a large enough effect; inconclusive means small, poorly fitted or top-dose-only effect; inactive means flat fitted curve, though single readings scatter. Only a sample is shown. Peptide text beside a SMILES is read from it.

assay: qHTS for Inhibitors of human tyrosyl-DNA phosphodiesterase 1 (TDP1): qHTS in cells in absence of CPT; conditions: DT40 Tdp1-/- hTDP1 cells, no CPT, ATP luminescence, 48 h; activity change, negative = growth inhibition: at 46.2 µM (top of the series); further: nearly all actives have a fitted effect of over 55% in size
Outline: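 Growth kinetics read by CellTiter-Glo luminescence after ≥48 hr at 37 °C. Cells: DT40 Tdp1-/- stably carrying human TDP1, 400 per well, compound exposure in the absence of CPT (DMSO vehicle).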
On the % scale 0 is the no-effect control and ±100 the full control effect; potency means the concentration at half of the fitted maximal effect.

| SMILES | activity change, negative = growth inhibition | Potency |
| --- | --- | --- |
| Cc1ccc2nc(-c3ccc(Br)cc3)cn2c1 | 2.36% (inactive) | – |
| O=C(CSc1nnc2ccccn12)c1ccccc1 | -9.28% (inactive) | – |
| CCOc1ccc(N(CC(=O)NC2CCCCCC2)S(=O)(=O)c2c(C)[nH]c(=O)[nH]c2=O)cc1 | – | inactive |
| NNc1nnc(Cc2ccncc2)c2ccccc12 | -14.2% (inactive) | – |
| Cc1cccc(NC(=O)c2ccc([N+](=O)[O-])o2)c1 | – | 9.2 µM (active) |
| Cn1cc([N+](=O)[O-])c(C(=O)Nc2cnn(Cc3ccc(F)cc3)c2)n1 | -11.5% (inactive) | – |
| CCOc1ccc(NC(=O)CCS(=O)(=O)c2ccc3c(c2)CCCN3C(=O)CC)cc1 | -11.2% (inactive) | – |
| COc1ccc(-c2noc(COc3ccc(Cl)c(C)c3)n2)cc1 | -29.5% (inactive) | – |
| Cc1cccc(N2CCN(c3c(CN4CCCC4)c(=O)oc4ccccc34)CC2)c1C | 5.73% (inactive) | – |
| CC(OC(=O)CNC(=O)c1ccc(Cl)c([N+](=O)[O-])c1)C(=O)NCc1ccco1 (stereo not drawn) | 0.37% (inactive) | – |
| CCC1Oc2ccccc2N(CC(=O)NCCCN2CCN(CC)CC2)C1=O (stereo not drawn) | 10.1% (inactive) | – |
| CCOC(=O)C(=CNNc1ccsc1C(=O)OC)C(=O)OCC | – | 10.3 µM (active) |
| CCOC(=O)N1CCC(N2Cc3cccc(C(=O)Nc4ccc(S(=O)(=O)N(CC)CC)cc4)c3C2=O)CC1 | 2.22% (inactive) | – |
| O=C(C1CCCN1S(=O)(=O)c1ccc(Br)cc1)N1CCOCC1 (stereo not drawn) | 5.59% (inactive) | – |
| CN(C(=O)c1ccccn1)c1nnc(-c2ccccn2)s1 | -6.67% (inactive) | – |
| Cc1ccc(NC(=O)C2CCC(C(C)(C)C)CC2)cc1S(=O)(=O)N1CCOCC1 (stereo not drawn) | – | 20.6 µM (active) |
| COC(=O)CNC(=O)C(CCSC)NC(C)=O (stereo not drawn) (HELM PEPTIDE1{[ac].[CSCCC(N[*:1])C(=O)[*:2]].G.[CO[*:1]]}$$$$V2.0) | 0.948% (inactive) | – |
| CCCN(C(=O)CSc1nnc(N)s1)c1c(N)n(Cc2ccccc2)c(=O)[nH]c1=O | -9.5% (inactive) | – |
| COc1ccccc1CCNS(=O)(=O)c1cc2c3c(c1)C(C)C(=O)N3CCC2 (stereo not drawn) | – | 2.91 µM (active) |
| COc1ccc(N2CCN(C(=O)[C@@H](NC(=O)c3cc(OC)cc(OC)c3)C(C)C)CC2)cc1 | – | 8.2 µM (active) |
| Cc1ccc(C)c(N2CCN(C(=O)Cc3c(C(=O)O)c(C)cn3C)CC2)c1 | -0.116% (inactive) | – |
| CC(C)CC(CCc1ccccc1)OS(N)(=O)=O (stereo not drawn) | -1.83% (inactive) | – |
| COc1ccccc1OCCC(=O)OCC(=O)NC(=O)NC(C)(C)C | -3.43% (inactive) | – |
| CC[C@@]1(C(=O)OC)N[C@H](CN(C)C(C)=O)[C@@H]2C(=O)N(C)C(=O)[C@@H]21 | -6.42% (inactive) | – |
| C=CCN(CC=C)C(=O)CN1C(=O)c2ccccc2C1=O | -3.75% (inactive) | – |
| O=C(O)CSCc1nc2ccccc2s1 | -6.51% (inactive) | – |

| SMILES | activity change, negative = growth inhibition | Potency |
| --- | --- | --- |
| O=[N+]([O-])c1cc(-c2nc(-c3ccccc3)no2)ccc1NCc1ccco1 | -21.4% (inactive) | – |
| CCOC(=O)c1ccc(NC(=O)Cn2cc(S(=O)(=O)Cc3ccccc3F)c3ccccc32)cc1 | -26.3% (inactive) | – |
| O=C(NNC(=O)C1CCC1)c1ccccc1 | 5.31% (inactive) | – |
| Cc1cccc(NC(=O)COc2ccccc2C)n1 | -22.7% (inactive) | – |
| CS(=O)(=O)N(CC(=O)N1CCCC1)Cc1ccccc1 | -6.97% (inactive) | – |
| O=C(NC1CCCC1)C(c1ccc(Cl)cc1)N(C(=O)c1csnn1)C1CC1 (stereo not drawn) | -8.07% (inactive) | – |
| COCCn1c(C)cc(C(=O)CSc2nnc(C3CC3)n2C2CC2)c1C | -6.52% (inactive) | – |
| CN(C)C(=O)CCc1ccc2c3c([nH]c2c1)[C@]1(C)[C@@H](C(=O)N2CCOCC2)C[C@H](CC(=O)NCCc2ccccn2)C(=O)N1CC3 | 6.99% (inactive) | – |
| CCN(CC)CCNC(=O)C1c2ccccc2C(=O)N(C)C1c1cn(C)c2ccccc12 (stereo not drawn) | -1.64% (inactive) | – |
| CC1Cc2cc(/C(O)=C3\C(=O)C(=O)N(Cc4cccnc4)C3c3ccccc3F)ccc2O1 (stereo not drawn) | 37.3% (inactive) | – |
| CSCCC(Nc1nc2ccccc2s1)C(=O)O (stereo not drawn) | -13.3% (inactive) | – |
| O=C(Nc1ccc2c(c1)nc1n2CCCCC1)c1cc(S(=O)(=O)N2CCOCC2)ccc1Cl | – | 14.6 µM (active) |
| CC(C)n1cnc2c(Nc3cccc(Cl)c3)nc(N(CCO)CCCO)nc21 | – | 14.6 µM (active) |
| COc1ccccc1C1CN(Cc2ccccc2O)Cc2ccccc2O1 (stereo not drawn) | -21.5% (inactive) | – |
| CCN(CC)C(=O)C(C)N1c2cccc3cccc(c23)S1(=O)=O (stereo not drawn) | – | 16.4 µM (active) |
| COc1cccc(C(=O)Nc2ccc(N3CCN(C(=O)c4ccco4)CC3)cc2)c1 | – | 11.6 µM (active) |
| CNc1cnc(-c2cc(OC)c(OC)c(OC)c2)cn1 | 10.9% (inactive) | – |
| Cc1ccc(/C=C/C(=O)OCC(=O)NCc2ccc(Cl)cc2)o1 | 8.3% (inactive) | – |
| CCOC(=O)c1cc2cc(OC)ccc2n1C1CCN(C)CC1 | – | 18.4 µM (active) |
| CCOc1ccc(C)cc1S(=O)(=O)NC1CCCCCC1 | 10.5% (inactive) | – |
| Cc1ccc2nc(N3C(=O)C(O)=C(C(=O)c4ccco4)C3c3cccc(O)c3)sc2c1 (stereo not drawn) | 7.55% (inactive) | – |
| COc1ccc(Nc2cc(C(=O)NCCCN(C)c3ccccc3)c3ccccc3n2)c(OC)c1 | – | 11.6 µM (active) |
| Cc1ccc(C(c2sc3nc(C)nn3c2O)N2CCN(c3ccc(F)cc3)CC2)cc1 (stereo not drawn) | -20.8% (inactive) | – |
| CN(C)c1ccc(/C=C/C(=O)c2ccc(C(C)(C)C)cc2)cc1[N+](=O)[O-] | – | 23.1 µM (active) |
| CC1CN(C(=O)c2ccccc2NS(=O)(=O)c2cccc([N+](=O)[O-])c2)CC(C)O1 (stereo not drawn) | -6.58% (inactive) | – |
| CCN(c1ccccc1)S(=O)(=O)c1cc2c(cc1C)n(C)c(=O)c(=O)n2C | -14.4% (inactive) | – |

| SMILES | activity change, negative = growth inhibition | Potency |
| --- | --- | --- |
| CC(Oc1ccccc1)C(=O)NN1Cc2ccccc2C1=N (stereo not drawn) | 4.93% (inactive) | – |
| COc1ccc(-c2nc(CS(=O)CC(=O)NCc3cccnc3)c(C)o2)cc1OC (stereo not drawn) | -1% (inactive) | – |
| CN(C)C=NC(=O)c1cccn1-c1ncc(C(F)(F)F)cc1Cl | -0.565% (inactive) | – |
| CCC(=O)Nc1ccc2nn(-c3ccc(F)cc3)nc2c1 | -27.6% (inactive) | – |
| C/C(=N\NC(=O)c1ccc(CSc2nc(C)cc(C)n2)cc1)C1CCCCC1 | -16.8% (inactive) | – |
| Cc1cc(Nc2ccccc2)n(C(=O)c2ccc(N)cc2)n1 | -5.11% (inactive) | – |
| CS(=O)(=O)NC(=O)CCC/C=C\C[C@H]1C(=O)C[C@@H](O)[C@@H]1/C=C/[C@H](O)COc1ccccc1 | -1.9% (inactive) | – |
| Cc1ccc(C2NC(=S)NC3=C2N2CCC3CC2)cc1 (stereo not drawn) | 2.29% (inactive) | – |
| CC(C)(C)OC(=O)N/N=C/c1ccc(C(=O)O)cc1 | -1.61% (inactive) | – |
| C=CCn1cc(-c2cccc(C(F)(F)F)c2)cc(C#N)c1=O | -9.09% (inactive) | – |
| CCc1nc2ccc(C(=O)Nc3cc(-c4ccccc4)ccc3OC)cn2c1N(CC)CC(=O)N(C)C | – | 11.6 µM (active) |
| CN1/C(=C\C(=O)c2cccnc2Cl)C(C)(C)c2ccccc21 | – | 16.4 µM (active) |
| Cc1cccc(C(=O)OCC(=O)Nc2sc3c(c2C#N)CCC3)c1 | -22.6% (inactive) | – |
| CC(C)Nc1nc(N(c2ccccc2)c2ccccc2)nc(-n2ccnc2)n1 | -24.8% (inactive) | – |
| O=C(NNC(=S)NC1CC2CCC1C2)c1ccc(Cl)cc1 (stereo not drawn) | – | 23.1 µM (active) |
| Cc1cc(C)cc(NC(=O)CSc2nc3nccnc3c(=O)n2CCc2c[nH]c3ccccc23)c1 | – | 7.31 µM (active) |
| O=C(CCS(=O)(=O)c1cccc2nonc12)NCCc1ccccc1Cl | -17.1% (inactive) | – |
| Cc1ccc(-n2nc(CO)c(C(=O)NCCc3ccccc3)n2)cc1 | 3.15% (inactive) | – |
| CCCCc1cc(=O)oc2cc(C)cc(OCc3nn[nH]n3)c12 | -2.09% (inactive) | – |
| Cc1ccc(/C=C/C(=O)O)cc1S(=O)(=O)N1CCC(Cc2ccccc2)CC1 | 4.06% (inactive) | – |
| CCCCOC(=O)Nc1nccs1 | -5.44% (inactive) | – |
| COc1ccc(CN2CCNC(=O)C2CC(=O)N(C)Cc2ccccn2)cc1OC (stereo not drawn) | 1.2% (inactive) | – |
| Cn1cc(S(=O)(=O)Nc2ccc(Cl)cc2Cl)c(=O)n(C)c1=O | -8.43% (inactive) | – |
| CC=CCn1c(SCCCc2ccccc2)nc2c1c(=O)[nH]c(=O)n2C | – | 20.6 µM (active) |
| Cc1ccc(CNC(=O)C2CC(=O)N(C3CCCCCCC3)C2)cc1 (stereo not drawn) | -3.8% (inactive) | – |
| Cc1nc2c(OCC(=O)C(C)(C)C)cccn2c1N(C)Cc1cccs1 | -75% (inactive) | – |

| SMILES | activity change, negative = growth inhibition | Potency |
| --- | --- | --- |
| CC(C)(CNC(=O)c1ccc(Cl)c(S(=O)(=O)N2CCc3ccccc3C2)c1)N1CCOCC1 | – | 23.1 µM (active) |
| CCOC(=O)N1CCC(Nc2c(NCCN3CCN(c4cccc(Cl)c4)CC3)c(=O)c2=O)CC1 | -11.3% (inactive) | – |
| O=C(CCCCCn1c(=O)[nH]c2ccccc2c1=O)NCCc1c[nH]c2ccccc12 | -21% (inactive) | – |
| CC(C)NC(=O)N1CCC2(CC1)CCN(C(=O)c1cccn1C)CC2 | -14.2% (inactive) | – |
| CC(=O)O[C@H]1CC[C@@]2(C)[C@@H](CC[C@@H]3[C@@H]2CC[C@]2(C)[C@@H](C(C)(C)O)C[C@@H]32)C1 | -13.8% (inactive) | – |
| CCCCOCCCNC(=O)C[C@@H]1C[C@@]2(C(=O)OC)CCCCC=C2N(CCC2=CCCCC2)C1=O | – | 23.1 µM (active) |
| CCOc1ccc(-n2c(O)c(/C=N/c3ccnn3Cc3ccncc3)c3ccccc3c2=O)cc1 | 3.46% (inactive) | – |
| O=C(NCc1ccccn1)[C@@H]1CCCN1C(=O)[C@@H]1CCCN1C(=O)c1ccccc1 | -6.12% (inactive) | – |
| COc1ccc(OC)c(-c2csc(NC(=O)C3=NNC(=O)CC3)n2)c1 | – | 13 µM (active) |
| COc1ccc(/C=N/n2nnnc2N)cc1OC | -7.02% (inactive) | – |
| COc1ccccc1Nc1nnc(SC(C)C(=O)NC2CC2)s1 (stereo not drawn) | 7.34% (inactive) | – |
| COc1ccc(-c2nc3c(c(SCC(=O)Nc4ccc(C(=O)O)cc4)n2)Cc2ccccc2O3)cc1 | -7.92% (inactive) | – |
| CC(Oc1ccc(Cl)cc1Cl)C(=O)/C=C/N(C)C (stereo not drawn) | -5.7% (inactive) | – |
| COCCN(C(=O)CCC(=O)Nc1nccs1)C(C(=O)NCCC(C)C)c1ccc(F)cc1 (stereo not drawn) | -22.3% (inactive) | – |
| O=C(NCCS(=O)(=O)NCc1ccc(Cl)cc1)c1ccccc1 | -6.22% (inactive) | – |
| COC(=O)c1c(-c2ccsc2)oc2ccc(-c3cc(OC)c(OC)c(OC)c3)cc12 | – | 16.4 µM (active) |
| NC(=S)N/N=C/c1coc2cc(Cl)ccc2c1=O | -10.4% (inactive) | – |
| CC[C@]1(C(=O)OC)[C@H]2C(=O)N(C)C(=O)[C@H]2[C@H]2CN(C)C(=NCc3ccccc3)N21 | -2.94% (inactive) | – |
| CC(=O)Nc1ccc(N2C(=O)C3C4C=CC(CC4)C3C2=O)cc1 (stereo not drawn) | 1.9% (inactive) | – |
| CN(C)C(=O)CSc1n[nH]c(-c2ccco2)n1 | 2.59% (inactive) | – |
| Cc1ccc2nc(COc3ccc(NC(=O)COc4ccccc4F)cc3)cc(=O)n2c1 | 2.2% (inactive) | – |
| COc1ccc(/C=N/NC(=O)Nc2ccc3nsnc3c2)c(OC)c1 | 14.1% (inactive) | – |
| CC(C)Cn1c(SCC(=O)Nc2ccc(Cl)cc2F)nc(O)cc1=O | -20.6% (inactive) | – |
| COc1ccc2c(CC(=O)OCC(=O)NC(N)=O)coc2c1 | 17.9% (inactive) | – |
| COCC1CCN(C(=O)c2ccc3oc(Cc4ccccc4)nc3c2)C1 (stereo not drawn) | 5.22% (inactive) | – |
